Potency data for 17 compounds are collected here from PubChem BioAssay (NCATS).

Each structure is given as a SMILES string. Inconclusive results are not listed. Calls of active or inactive are those of the source. Calls come from the whole dose curve; as a rule, active = well fitted inhibition curve with a large enough effect; inconclusive = small, poorly fitted or top-dose-only effect; inactive = flat fitted curve, though single readings scatter.

What all share (experiment): qHTS profiling for inhibitors of Plasmodium falciparum proliferation (AID 504749); note: nearly all actives have a fitted effect of over 60% in size
What all share (conditions): P. falciparum in erythrocytes, SYBR Green DNA, 72 h; series mostly up to 28.7 µM
Background: In qHTS, concentration-response curves come from the screen itself.

The test system of one assay is CP215. The method, boiled down: (§1)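 P. falciparum-infected erythrocytes (0.3% parasitemia, 2.5% hematocrit final) were exposed to compounds for 72 h at 37 C in 5% CO2, then lysed with SYBR Green buffer overnight at room temperature; parasite DNA fluorescence was normalized to artemisinin and DMSO controls.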
The subject of another assay is CP217. The method in brief:
as §1

The test system of the next assay is CP237. The method, boiled down:
as §1

The next assay relates to CP238. The method in brief:
as §1

Another assay deals with CP250. The method, boiled down:
as §1

For the next assay, the system named is CP252. The method in brief: as §1
A further assay concerns CP256. The method in brief:
as §1

The next assay deals with CP260. The method in brief: as §1
Another assay deals with CP262. The method, boiled down: as §1
The next assay has as its system CP265. The method, boiled down:
as §1

The next assay has as its system CP266. The method in brief: as §1
A further assay relates to CP268. The method in brief: as §1
The subject of the next assay is CP269. The method in brief:
as §1

The subject of a further assay is CP286. The method, boiled down:
as §1

Another assay deals with CP291. The method, boiled down: as §1
The test system of a further assay is CP297. The method, boiled down:
as §1

A further assay has as its system CP305. The method in brief:
as §1

The subject of another assay is CP315. The method in brief:
as §1

Another assay concerns CP325. The method, boiled down:
as §1

Another assay has as its system CP247. The method, boiled down: as §1
Potency is the fitted concentration of half-maximal effect.

For `C[C@]12CCC(=O)C=C1CC[C@@H]1[C@@H]2[C@@H](O)C[C@@]2(C)[C@H]1CC[C@]2(O)C(=O)COP(=O)(O)O`, the Potency result in the assay on CP215, in the assay with CP217, in the assay with CP237, in the assay with CP238, in the assay on CP250 and in the assay with CP252 was “inactive” each time. Besides, the Potency entry in the assay on CP256, with CP260, in the assay with CP262, in the assay with CP265, with CP266 and in the assay with CP268 was “inactive” throughout. Moreover, the Potency result in the assay on CP269, in the assay with CP286, in the assay with CP291, in the assay on CP297, with CP305 and in the assay on CP315 was “inactive” each time. The Potency entry with CP325 was “inactive”.

With `O=C(COc1ccc(Cl)cc1)OCCNC12CC3CC(CC(C3)C1)C2`, the Potency entry in the assay with CP215, with CP217, with CP238, in the assay on CP247, with CP250 and with CP252 was “inactive” throughout. Further, the Potency entry in the assay on CP256, in the assay with CP260, in the assay with CP262, in the assay with CP265, in the assay with CP266 and in the assay with CP268 was “inactive” throughout. Further, the Potency entry with CP269, with CP286, with CP291, in the assay on CP305, in the assay with CP315 and with CP325 was “inactive” each time.

Take `Cc1cn([C@H]2C[C@H](O)[C@@H](CO)O2)c(=O)[nH]c1=O`: the Potency entry with CP215, in the assay on CP217, in the assay with CP237, with CP238, in the assay on CP247 and in the assay on CP250 was “inactive” throughout. Further, the Potency result in the assay with CP252, with CP256, in the assay with CP262, in the assay with CP265, in the assay with CP266 and in the assay with CP268 was “inactive” throughout. In addition, the Potency result in the assay with CP269, in the assay with CP286, in the assay on CP291, in the assay on CP297, in the assay with CP305 and with CP315 was “inactive” each time. The Potency entry in the assay with CP325 is “inactive”.

For `Cc1ccccc1OCC(O)CNCCOc1ccc(C(N)=O)cc1` (configuration not stated), the Potency result in the assay with CP215, in the assay with CP217, in the assay with CP237, with CP238, in the assay on CP247 and in the assay with CP250 was “inactive” throughout. Further, the Potency result in the assay on CP252, with CP256, with CP260, in the assay on CP262, in the assay with CP265 and in the assay with CP266 was “inactive” each time. In addition, the Potency entry in the assay with CP268, in the assay on CP269, in the assay on CP286, with CP291, in the assay with CP297 and in the assay on CP305 was “inactive” in each case. Moreover, the Potency result in the assay with CP315 and in the assay with CP325 was “inactive” in each case.

Consider `CN=C(NC#N)Nc1ccc(C2=NNC(=O)C[C@@H]2C)cc1`, for which the Potency entry with CP217, in the assay on CP237, in the assay with CP238, in the assay on CP247, in the assay with CP250 and with CP252 was “inactive” each time. Further, the Potency result with CP256, with CP260, in the assay with CP265 and with CP286 was “inactive” each time.

For the compound `CCOc1ccc2c(c1)C(C)=CC(C)(C)N2`, the Potency result in the assay on CP217, in the assay with CP237, in the assay on CP238, in the assay with CP247, in the assay with CP250 and in the assay on CP252 was “inactive” in each case. In addition, the Potency entry in the assay with CP256, in the assay with CP260, in the assay with CP262, in the assay with CP266, in the assay on CP268 and in the assay on CP269 was “inactive” throughout. The Potency entry in the assay on CP286, in the assay with CP291, in the assay on CP297, in the assay with CP305, with CP315 and in the assay with CP325 was “inactive” throughout.

`CCCCCCOc1ccc(C(=N)N(CCCC)CCCC)c2ccccc12`: the Potency in the assay with CP217 is 7.94 µM (active); in the assay with CP237, 11.2 µM (active); with CP247, 10 µM (active); in the assay with CP250, 8.91 µM (active); in the assay on CP252 it was 10 µM (active); in the assay on CP260 it was 4.47 µM (active). Also, the Potency with CP286 was 2.82 µM (active); in the assay with CP297 it was 16.9 µM (active).

For `O=C1CSC2(CCN(CCCN3c4ccccc4Sc4ccc(Cl)cc43)CC2)N1`, the Potency entry with CP238, in the assay with CP250, with CP256 and in the assay with CP262 was “inactive” throughout. For the same compound, the Potency in the assay on CP291 was 13.5 µM (active).

Take `CCOC(=O)C1=CC2(CC)CCCN3CCc4c(n1c1ccccc41)C32` (configuration not stated): the Potency in the assay with CP217 is 11.2 µM (active); with CP238, 8.91 µM (active); with CP252, 11.2 µM (active); with CP256, 6.31 µM (active); in the assay with CP265, 11.2 µM (active); in the assay with CP286, 11.2 µM (active).

As for `O=S(=O)(O)c1cc(O)c2c(N=Nc3ccc(Nc4ccccc4)c4c(S(=O)(=O)O)cccc34)cc(S(=O)(=O)O)cc2c1`, the Potency entry in the assay on CP237, with CP238, in the assay on CP268, in the assay on CP315 and with CP325 was “inactive” throughout.

`O=C(O)CN(CCN(CC(=O)O)CC(=O)O)CC(=O)O`: the Potency result in the assay with CP217, in the assay with CP237, in the assay with CP238, with CP247, with CP250 and with CP252 was “inactive” each time. Moreover, the Potency entry in the assay with CP256, in the assay with CP260, in the assay with CP262, in the assay with CP265, with CP266 and with CP268 was “inactive” in each case. Besides, the Potency result with CP269, in the assay with CP286, in the assay on CP291, in the assay on CP297, in the assay with CP305 and with CP315 was “inactive” each time. The Potency result with CP325 is “inactive”.

For the compound `C#C[C@]1(O)CC[C@H]2[C@@H]3CCC4=CCCC[C@@H]4[C@H]3C(=C)C[C@@]21CC`, the Potency entry in the assay with CP215, with CP237, in the assay with CP260, in the assay with CP262, in the assay on CP266 and in the assay on CP269 was “inactive” in each case. In addition, the Potency entry with CP291, in the assay on CP297, in the assay on CP315 and in the assay on CP325 was “inactive” in each case.

For the compound `IC(I)I`, the Potency result with CP217, in the assay on CP237, in the assay on CP238, in the assay on CP247, in the assay on CP250 and in the assay with CP252 was “inactive” throughout. The Potency entry in the assay with CP256, in the assay on CP260, in the assay with CP262, with CP265, in the assay with CP266 and with CP268 was “inactive” each time. Also, the Potency result in the assay on CP269, with CP286, in the assay on CP297, in the assay on CP315 and with CP325 was “inactive” throughout.

In the case of `CC1=C(/C=C/C(C)=C/C=C/C(C)=C/CO)C(C)(C)CCC1`, the Potency in the assay with CP217 and with CP252 was 10 µM (active) in each case. Further, the Potency entry in the assay with CP262, in the assay on CP266, in the assay with CP268, in the assay with CP291, in the assay on CP297 and with CP305 was “inactive” throughout. Further, the Potency result in the assay with CP315 and in the assay on CP325 was “inactive” throughout.

As for `CN1C(=O)CN2CCc3ccccc3C2c2cc(Cl)ccc21` (configuration not stated), the Potency result in the assay with CP215, with CP238, in the assay on CP247, in the assay with CP250, in the assay with CP252 and with CP256 was “inactive” throughout. The Potency result in the assay on CP262, in the assay with CP265, in the assay with CP266, with CP268, in the assay on CP269 and in the assay on CP286 was “inactive” in each case. Besides, the Potency entry in the assay on CP291, in the assay on CP297, in the assay on CP305, in the assay with CP315 and in the assay on CP325 was “inactive” each time.

On to `CCCCCC(CC)COC(=O)CC(C(=O)OCC(CC)CCCC)S(=O)(=O)O` (configuration not stated), for which the Potency entry with CP217, in the assay on CP237, in the assay with CP238, with CP250, with CP252 and with CP256 was “inactive” throughout. The Potency entry in the assay on CP260, in the assay on CP265 and with CP286 was “inactive” throughout. For the same compound, the Potency with CP247 is 11.2 µM (active).

Consider `CN(C)CCCN1c2ccccc2C(C)(C)c2ccccc21`, for which the Potency entry with CP215, with CP217, in the assay on CP252, in the assay on CP260, with CP262 and in the assay with CP269 was “inactive” in each case. The Potency entry with CP286, with CP297, in the assay on CP305, in the assay with CP315 and in the assay with CP325 was “inactive” throughout.
